Percent Effect data for eleven molecules are collected here from ChEMBL document CHEMBL3988442, “University of Dundee, Small-Polar-MMV Screening Library” (2021).

For some of these results: Results with a measured potency or affinity are listed apart.

What all share (set-up): scale not given: direction of the effect not stated beside the values
Test [1] concerns the target Protein translocase subunit SecA (Escherichia coli (strain K12)) (UniProt P10408). The test can be described thus: Assay to Identify E. coli SecA ATPase Inhibitors. Particulars: 30 µM. Format: functional.
Test [2] concerns the target T1, Ubiquitin-activating enzyme e1, putative (Leishmania donovani (strain BPK282A1)) (UniProt E9BSI1).
T1 sequence (whole entry): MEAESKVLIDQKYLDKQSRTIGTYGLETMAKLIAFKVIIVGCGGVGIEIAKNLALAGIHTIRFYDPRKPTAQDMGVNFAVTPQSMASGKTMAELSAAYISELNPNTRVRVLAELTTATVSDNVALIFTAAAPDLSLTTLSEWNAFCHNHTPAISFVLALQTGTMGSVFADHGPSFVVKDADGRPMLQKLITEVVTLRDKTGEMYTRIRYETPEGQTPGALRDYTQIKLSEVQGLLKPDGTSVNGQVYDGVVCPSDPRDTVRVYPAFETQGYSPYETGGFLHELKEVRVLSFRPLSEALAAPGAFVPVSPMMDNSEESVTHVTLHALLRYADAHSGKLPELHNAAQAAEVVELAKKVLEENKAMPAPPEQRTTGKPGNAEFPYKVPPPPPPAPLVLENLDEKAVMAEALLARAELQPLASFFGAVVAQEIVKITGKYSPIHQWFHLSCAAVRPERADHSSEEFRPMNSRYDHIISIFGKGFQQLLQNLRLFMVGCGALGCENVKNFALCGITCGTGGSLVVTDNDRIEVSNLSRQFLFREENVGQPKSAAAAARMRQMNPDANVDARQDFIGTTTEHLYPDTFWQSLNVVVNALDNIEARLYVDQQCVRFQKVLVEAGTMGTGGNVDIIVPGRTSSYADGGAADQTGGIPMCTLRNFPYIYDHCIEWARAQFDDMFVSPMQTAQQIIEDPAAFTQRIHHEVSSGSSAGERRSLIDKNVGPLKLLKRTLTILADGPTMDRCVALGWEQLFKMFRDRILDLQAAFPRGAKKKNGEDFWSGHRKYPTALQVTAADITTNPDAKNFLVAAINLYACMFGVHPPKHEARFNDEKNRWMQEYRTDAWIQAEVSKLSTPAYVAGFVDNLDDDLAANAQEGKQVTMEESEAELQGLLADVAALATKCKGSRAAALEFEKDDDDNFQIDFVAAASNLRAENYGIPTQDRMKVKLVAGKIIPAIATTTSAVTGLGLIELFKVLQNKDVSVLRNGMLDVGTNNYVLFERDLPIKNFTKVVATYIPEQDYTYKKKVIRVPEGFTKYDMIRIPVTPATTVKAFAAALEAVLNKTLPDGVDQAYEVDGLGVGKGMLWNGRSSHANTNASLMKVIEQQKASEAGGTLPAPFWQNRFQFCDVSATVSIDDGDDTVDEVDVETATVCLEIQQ
The test can be described thus: Leishmania donovani Ubiquitin Activating Enzyme (LdE1). The test is classed as functional. Particulars: 30 µM.

Test [3] has as its target AMP-activated protein kinase, AMPK (Homo sapiens) (UniProt P54646+O43741+P54619+Q9UGJ0+Q9Y478+Q13131+Q9UGI9). Kind of test: AMP-dependent Kinase enzyme assay. An in vitro enzyme assay that detects ADP turnover that is directly proportional to AMPK activity. This uses naive AMPK that is activated during the assay with MK-8722. Format: functional. The following applies: 30 µM.

The target in test [4] is Sialic acid-binding Ig-like lectin 9 (Homo sapiens) (UniProt Q9Y336). The test can be described thus: Hs-Siglec9 ALPHAscreen SOP 20170721. Particulars: 10 µM. In general terms: In Alpha technology, singlet oxygen from a donor bead excites a nearby acceptor bead.
Sialic acid-binding Ig-like lectin 9 (Homo sapiens), sequence (Q9Y336 whole entry): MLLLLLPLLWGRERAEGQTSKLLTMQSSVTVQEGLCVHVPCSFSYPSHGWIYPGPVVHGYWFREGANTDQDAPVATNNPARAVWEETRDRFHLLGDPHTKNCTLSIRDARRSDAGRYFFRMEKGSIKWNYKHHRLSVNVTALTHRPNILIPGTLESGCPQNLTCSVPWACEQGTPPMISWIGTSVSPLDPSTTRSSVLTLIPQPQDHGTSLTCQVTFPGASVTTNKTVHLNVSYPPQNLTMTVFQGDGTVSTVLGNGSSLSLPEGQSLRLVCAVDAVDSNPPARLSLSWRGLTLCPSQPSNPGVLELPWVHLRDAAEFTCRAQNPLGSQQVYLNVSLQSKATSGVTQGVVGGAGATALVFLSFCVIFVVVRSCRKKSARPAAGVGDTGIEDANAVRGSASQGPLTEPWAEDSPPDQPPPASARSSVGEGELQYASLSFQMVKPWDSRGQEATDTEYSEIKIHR
A further test has as its system Trypanosoma cruzi. The test can be described thus: Trypanosoma cruzi phosphomannomutase and mannose-1-phosphate guanylyltransferase assay. The test is classed as functional. Particulars: 10 µM.
Test [5] has as its target T2, Arginase-2, mitochondrial (Homo sapiens) (UniProt P78540).
T2 sequence (whole entry): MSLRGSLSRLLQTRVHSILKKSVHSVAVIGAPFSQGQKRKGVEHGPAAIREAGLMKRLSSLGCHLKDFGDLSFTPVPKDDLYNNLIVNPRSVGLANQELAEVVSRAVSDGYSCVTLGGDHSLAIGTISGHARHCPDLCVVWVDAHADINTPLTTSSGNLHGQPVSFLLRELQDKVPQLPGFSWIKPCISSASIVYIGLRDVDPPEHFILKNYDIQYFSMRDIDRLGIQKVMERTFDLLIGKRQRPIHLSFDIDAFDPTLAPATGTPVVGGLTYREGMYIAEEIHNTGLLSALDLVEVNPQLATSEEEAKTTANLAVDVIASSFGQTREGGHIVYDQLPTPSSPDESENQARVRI
The test can be described thus: in vitro enzyme assay to detect the production of urea directly proportional to the activity of Arginase II. Further: in the data most compounds retested in dose-response had high values. The test is classed as functional. The following applies: 33.3 µM.

Test [6] concerns the target T3, Proteasome subunit beta (Trypanosoma cruzi) (UniProt O96673).
T3 sequence (whole entry): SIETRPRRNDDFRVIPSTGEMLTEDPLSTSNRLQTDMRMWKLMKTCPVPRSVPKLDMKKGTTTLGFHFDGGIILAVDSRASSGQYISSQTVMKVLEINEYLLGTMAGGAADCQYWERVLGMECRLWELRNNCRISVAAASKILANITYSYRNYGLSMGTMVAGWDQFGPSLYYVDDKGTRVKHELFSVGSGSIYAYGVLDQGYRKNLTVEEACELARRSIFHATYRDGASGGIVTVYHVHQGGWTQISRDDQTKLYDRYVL
Kind of test: Trypanosoma cruzi proteasome chymotrypsin-like activity (TcProtChymo) assay. Further: in the data most compounds retested in dose-response had high values. The test is classed as functional. The following applies: 9.37 µM.

The species entered for the next test is Homo sapiens. The test can be described thus: To identify inhibition of the IFN signalling (Jak-Stat) pathway via expression of an eGFP reporter gene under the control of an IFN-stimulated response element (ISRE) containing MxA promoter. Particulars: 30 µM. Format: functional. (In general: In a reporter assay the amount or activity of a reporter protein is the signal.)

The target in test [7] is T4, Tyrosyl-tRNA synthetase, putative (Trypanosoma cruzi (strain CL Brener)) (UniProt Q4DSP6).
T4 sequence (whole entry): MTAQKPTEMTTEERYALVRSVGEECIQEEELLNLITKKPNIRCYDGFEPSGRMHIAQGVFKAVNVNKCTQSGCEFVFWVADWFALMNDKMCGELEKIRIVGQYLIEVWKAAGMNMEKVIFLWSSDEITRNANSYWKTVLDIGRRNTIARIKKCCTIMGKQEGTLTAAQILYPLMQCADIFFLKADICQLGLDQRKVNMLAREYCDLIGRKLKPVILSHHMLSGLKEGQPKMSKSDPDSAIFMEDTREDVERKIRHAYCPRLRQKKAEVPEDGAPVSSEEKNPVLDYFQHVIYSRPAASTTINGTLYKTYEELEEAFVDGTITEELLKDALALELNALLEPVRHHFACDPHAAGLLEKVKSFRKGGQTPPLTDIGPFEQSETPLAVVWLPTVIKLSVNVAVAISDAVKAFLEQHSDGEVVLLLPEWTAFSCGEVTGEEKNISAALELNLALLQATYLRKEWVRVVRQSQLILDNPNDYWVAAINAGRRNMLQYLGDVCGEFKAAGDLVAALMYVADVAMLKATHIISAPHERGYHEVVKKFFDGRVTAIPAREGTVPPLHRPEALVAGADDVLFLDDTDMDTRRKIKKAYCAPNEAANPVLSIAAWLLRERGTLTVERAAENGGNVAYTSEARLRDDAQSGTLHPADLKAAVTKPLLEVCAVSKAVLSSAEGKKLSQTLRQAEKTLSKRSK
Kind of test: Trypanosoma cruzi tyrosyl tRNA synthetase (TcYRS) _High Tyrosine SOP. Further: in the data most compounds retested in dose-response had high values. Particulars: 30 µM. The test is classed as functional.

Test [8] has as its target T4, Tyrosyl-tRNA synthetase, putative (Trypanosoma cruzi (strain CL Brener)). Kind of test: Trypanosoma cruzi tyrosyl tRNA synthetase (TcYRS) SOP. The test is classed as functional. Particulars: 30 µM.
The target in test [9] is Chromo domain-containing protein 1 (Saccharomyces cerevisiae (strain ATCC 204508 / S288c) (Baker's yeast)) (UniProt P32657). The test can be described thus: ScCHD-1 Enzyme Inhibition Assay. Further: in the data most compounds retested in dose-response had high values. The test is classed as functional. The following applies: 30 µM.
Chromo domain-containing protein 1 (Saccharomyces cerevisiae (strain ATCC 204508 / S288c) (Baker's yeast)), sequence (P32657 whole entry, the tested form may be a part): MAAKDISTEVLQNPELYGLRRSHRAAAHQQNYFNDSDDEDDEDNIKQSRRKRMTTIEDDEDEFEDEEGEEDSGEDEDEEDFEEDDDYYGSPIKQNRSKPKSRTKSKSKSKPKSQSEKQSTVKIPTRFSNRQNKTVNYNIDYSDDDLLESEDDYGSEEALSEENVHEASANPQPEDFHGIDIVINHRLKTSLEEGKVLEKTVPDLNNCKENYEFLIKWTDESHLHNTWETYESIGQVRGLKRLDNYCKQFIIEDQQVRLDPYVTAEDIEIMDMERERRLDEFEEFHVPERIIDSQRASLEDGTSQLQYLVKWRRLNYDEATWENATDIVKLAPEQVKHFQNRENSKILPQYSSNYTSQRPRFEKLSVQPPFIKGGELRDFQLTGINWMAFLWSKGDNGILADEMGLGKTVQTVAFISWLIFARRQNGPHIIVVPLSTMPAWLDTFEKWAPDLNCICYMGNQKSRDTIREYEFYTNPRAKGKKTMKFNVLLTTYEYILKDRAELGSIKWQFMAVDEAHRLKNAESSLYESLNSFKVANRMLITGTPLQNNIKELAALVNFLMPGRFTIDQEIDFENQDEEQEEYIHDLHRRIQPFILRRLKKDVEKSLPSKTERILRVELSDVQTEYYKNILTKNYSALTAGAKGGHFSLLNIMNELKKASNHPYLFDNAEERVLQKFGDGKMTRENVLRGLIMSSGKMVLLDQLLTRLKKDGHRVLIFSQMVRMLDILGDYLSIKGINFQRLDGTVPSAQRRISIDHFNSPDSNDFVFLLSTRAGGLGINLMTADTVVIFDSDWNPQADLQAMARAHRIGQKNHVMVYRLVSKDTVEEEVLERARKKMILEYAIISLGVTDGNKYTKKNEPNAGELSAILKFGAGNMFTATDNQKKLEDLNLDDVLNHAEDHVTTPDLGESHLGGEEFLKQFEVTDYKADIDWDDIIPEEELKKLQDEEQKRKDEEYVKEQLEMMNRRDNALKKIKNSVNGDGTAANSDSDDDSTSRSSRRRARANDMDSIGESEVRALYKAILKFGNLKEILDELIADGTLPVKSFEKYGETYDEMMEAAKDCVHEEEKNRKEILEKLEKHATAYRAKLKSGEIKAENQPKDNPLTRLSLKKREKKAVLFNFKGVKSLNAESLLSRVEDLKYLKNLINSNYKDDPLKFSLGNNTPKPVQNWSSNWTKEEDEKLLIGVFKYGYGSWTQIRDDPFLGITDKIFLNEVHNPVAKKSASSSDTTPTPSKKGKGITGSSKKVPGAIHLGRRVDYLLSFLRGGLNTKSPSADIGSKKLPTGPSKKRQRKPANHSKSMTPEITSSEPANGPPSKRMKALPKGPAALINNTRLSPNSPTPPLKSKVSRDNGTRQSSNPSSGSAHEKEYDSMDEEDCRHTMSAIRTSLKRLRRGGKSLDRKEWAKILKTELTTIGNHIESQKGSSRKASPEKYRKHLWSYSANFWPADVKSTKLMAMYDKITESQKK

Protein translocase subunit SecA (Escherichia coli (strain K12)), sequence (P10408 whole entry): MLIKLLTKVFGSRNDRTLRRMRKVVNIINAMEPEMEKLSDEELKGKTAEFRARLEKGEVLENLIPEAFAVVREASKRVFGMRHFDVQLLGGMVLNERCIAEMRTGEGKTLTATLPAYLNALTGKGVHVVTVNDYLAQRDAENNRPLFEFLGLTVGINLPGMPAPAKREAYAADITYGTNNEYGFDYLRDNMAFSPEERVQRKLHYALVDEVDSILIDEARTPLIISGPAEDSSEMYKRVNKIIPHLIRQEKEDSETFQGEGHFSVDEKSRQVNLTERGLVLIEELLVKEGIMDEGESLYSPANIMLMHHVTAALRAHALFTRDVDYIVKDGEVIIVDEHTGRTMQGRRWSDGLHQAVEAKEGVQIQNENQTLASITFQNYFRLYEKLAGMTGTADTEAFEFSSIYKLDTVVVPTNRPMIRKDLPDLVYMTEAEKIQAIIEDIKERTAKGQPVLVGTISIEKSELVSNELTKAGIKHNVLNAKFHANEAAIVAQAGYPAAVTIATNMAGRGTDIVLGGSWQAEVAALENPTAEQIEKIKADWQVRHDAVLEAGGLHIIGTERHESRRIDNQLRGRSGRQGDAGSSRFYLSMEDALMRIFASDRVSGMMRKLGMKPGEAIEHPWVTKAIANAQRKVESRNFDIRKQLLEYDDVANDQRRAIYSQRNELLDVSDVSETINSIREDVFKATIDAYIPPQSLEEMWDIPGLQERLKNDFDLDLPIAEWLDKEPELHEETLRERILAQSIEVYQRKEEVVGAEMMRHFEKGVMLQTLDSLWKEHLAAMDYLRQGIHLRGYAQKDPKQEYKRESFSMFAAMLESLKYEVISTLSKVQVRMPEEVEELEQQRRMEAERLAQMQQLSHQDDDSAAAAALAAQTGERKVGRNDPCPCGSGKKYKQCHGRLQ

As to `Cc1cccc(C(=O)NCCCN2CCN(c3ccccc3)CC2)c1`, the Percent Effect is -2.4% in test [1]; 10.4% in test [2]; -2.04% in test [3]; -11.3% in [4]; -7% in the test with Trypanosoma cruzi; 5.81% in [5]. Further, the Percent Effect was 12.7% in test [6]; 13.6% in the test filed under Homo sapiens; 1.06% in test [7]; 8.97% in test [8]; -9.93% in test [9].

Take `CN(C)CC(=O)N1CCOC2(CCCN(c3ncccc3F)C2)C1` (stereo unspecified): the Percent Effect in test [1] was -5.7%; in [2], 8.11%; in test [3] it was 1.61%; in [4], 5.4%; with Trypanosoma cruzi, 0%; in [5], 1.25%. Besides, the Percent Effect in [6] is 4.48%; in the test filed under Homo sapiens, 8.63%; in test [7], 7.92%; in test [8], 13.4%; in test [9], -5.27%.

On to `CNS(=O)(=O)c1cccc(CNc2cc(C(F)(F)F)ccn2)c1`, for which the Percent Effect was -7.14% in [1]; 5.41% in [2]; 12.6% in test [3]; -1.96% in test [4]; -6.13% in the test with Trypanosoma cruzi; 5.21% in [5]. Also, the Percent Effect is 0.54% in test [6]; 38.2% in the test listed under Homo sapiens; 4.43% in test [7]; 3.7% in test [8]; -1.45% in [9].

As to `Cc1ccc(C(=O)N2CCN(C(=O)Nc3ccccn3)CC2)o1`, the Percent Effect in test [1] was -7.04%; in test [2], -2.6%; in test [3], 9.04%; in [4], -0.542%; in the test on Trypanosoma cruzi, -5.58%; in [5], 2.32%. Also, the Percent Effect was 9.13% in test [6]; 11% in the test filed under Homo sapiens; 0% in test [7]; -4.71% in test [8]; -16.4% in [9].

On to `CCOc1ccc(C#N)cc1NCC(=O)Nc1cc(F)ccc1F`, for which the Percent Effect is -4.77% in test [1]; -12.7% in test [2]; -7.04% in test [3]; -0.166% in test [4]; 4.63% in the test on Trypanosoma cruzi; -29.7% in test [5]. The Percent Effect in test [6] is 3.19%; in the test filed under Homo sapiens, -7.08%; in test [7], 7.39%; in test [8], 24.1%; in [9], 18.3%.

In the case of `Cc1cc(CN2CCN(c3ccc4nncn4n3)C(C)C2)no1` (stereo unspecified), the Percent Effect in [1] was -6.67%; in test [2], 20.8%; in test [3] it was -6.96%; in [4], 14.4%; in the test with Trypanosoma cruzi it was 5.8%; in test [5] it was 4.63%. Further, the Percent Effect in test [6] was 11.2%; in the test filed under Homo sapiens, 19.6%; in test [7], 9.71%; in [8], 21.9%; in [9], -10.9%.

Consider `Nc1nc(C2CCN(C(=O)c3cscn3)CC2)cs1`, for which the Percent Effect in test [1] is -2.59%; in test [2], 10.7%; in [3], 8.2%; in [4], -2.11%; with Trypanosoma cruzi it was -3.15%; in test [5] it was -3.03%. The Percent Effect was 3.96% in test [6]; 18.2% in the test listed under Homo sapiens; 3.19% in [7]; 11.5% in test [8]; -5.08% in test [9].

Consider `CCc1nc(CCNC(=O)Nc2ccc(C(=O)NC)cc2C)cs1`, for which the Percent Effect in test [1] was -9.57%; in [2], 0%; in test [3], -0.875%; in test [4], 3.65%; with Trypanosoma cruzi, -3.8%; in test [5], -3.65%. In addition, the Percent Effect in [6] is 4.18%; in the test listed under Homo sapiens, 40.4%; in [7], -2.73%; in [8], -1.24%; in test [9], -1.65%.

For `Cn1nccc1C(=O)N1CCOC(Cc2cccnc2)C1` (stereo unspecified), the Percent Effect in test [1] is -5.75%; in [2], 10.7%; in test [3] it was -3.23%; in [4], 4.56%; with Trypanosoma cruzi it was 5.91%; in [5], -3.03%. Moreover, the Percent Effect in test [6] is -4.85%; in the test listed under Homo sapiens it was 7.36%; in test [7], 6.38%; in test [8], 16.7%; in [9] it was -7.31%.

In the case of `CC(C)n1ccnc1CN1CCCN(C(=O)CC2C=CCC2)CC1` (stereo unspecified), the Percent Effect was -5.72% in test [1]; -1.27% in [2]; 12.6% in [3]; -5.19% in test [4]; -3.18% in the test with Trypanosoma cruzi; -6.67% in [5]. Besides, the Percent Effect in test [6] was 17.8%; in the test filed under Homo sapiens, 9.57%; in test [7] it was -2.08%; in [8] it was -5.06%; in test [9], -12.8%.

With `CN(C)[C@@H]1CCN(C(=O)c2ccsc2)[C@H]1Cc1cnn(C)c1`, the Percent Effect in [1] was -3.13%; in [2], 0%; in test [3], 12.6%; in test [4], 1.61%; in the test on Trypanosoma cruzi it was -3.15%; in test [5] it was -1.63%. Moreover, the Percent Effect in test [6] was 12.2%; in the test filed under Homo sapiens, 4.21%; in [7] it was 3.19%; in test [8], -1.28%; in [9] it was 2.12%.
